Measurements as given in PubChem BioAssay AID1159580 (chemical genetic matrix, 2015).
“And” between values parts separate entries of the source, which are not always exact repeats. Equal values may be shown once. Hit rate of the full screen: of about 5,500 compounds, about 2,000 (36%) were called active. Inconclusive results (about 18%) are left out. Rule as the data show it: active = normalized growth mostly below about 0.91 (no sharp cut-off); inconclusive = no clear call, values can overlap the other calls; inactive = mostly above about 0.92. This is one part of the list.

Assay: chemical genetic growth profiling, strain panel (AID 1159580);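 also: tested at 20 µM; growth read once vehicle control cultures reached saturation at 30 °C; 1 = growth at the plate median or of vehicle wells; lower values mean less growth of the strain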
Conditions: S. cerevisiae deletion strains, growth OD

Measured: normalized growth

C=C[C@H]1CN2CC[C@H]1C[C@@H]2[C@H](O)c1ccnc2ccccc12
inactive: locus YAL013W, strain DEP1, stronger effect = lower value 1 | locus YAL021C, strain ccr4, stronger effect = lower value 1.01 | locus YAL026C, strain drs2, stronger effect = lower value 0.994 | locus YAL030W, strain snc1, stronger effect = lower value 0.999 | locus YBL061C, strain skt5, stronger effect = lower value 0.992 | locus YBR009C, strain hhf1, stronger effect = lower value 0.988 | locus YBR021W, strain FUR4, stronger effect = lower value 1.02 | locus YBR023C, strain chs3, stronger effect = lower value 0.981 | locus YBR171W, strain sec66, stronger effect = lower value 0.988 | locus YBR229C, strain ROT2, stronger effect = lower value 0.995 | locus YBR231C, strain swc5, stronger effect = lower value 0.989 | locus YBR279W, strain paf1, stronger effect = lower value 0.996 | locus YCL011C, strain gbp2, stronger effect = lower value 0.988 | locus YCL016C, strain dcc1, stronger effect = lower value 0.979 | locus YCL029C, strain bik1, stronger effect = lower value 0.973 | locus YCL069W, strain vba3, stronger effect = lower value 0.987 | locus YCR088W, strain abp1, stronger effect = lower value 0.994 | locus YDL005C, strain med2, stronger effect = lower value 0.975 | locus YDL035C, strain GPR1, stronger effect = lower value 1.02 | locus YDL040C, strain nat1, stronger effect = lower value 0.983 | locus YDL074C, strain BRE1, stronger effect = lower value 0.999 | locus YDL101C, strain DUN1, stronger effect = lower value 0.985 | locus YDL134C, strain PPH21, stronger effect = lower value 0.997 | locus YDL185W, strain tfp1, stronger effect = lower value 0.976 | locus YDL192W, strain arf1, stronger effect = lower value 0.98 | locus YDR001C, strain nth1, stronger effect = lower value 0.985 | locus YDR069C, strain doa4, stronger effect = lower value 0.996 | locus YDR101C, strain arx1, stronger effect = lower value 0.985 | locus YDR137W, strain rgp1, stronger effect = lower value 0.99 | locus YDR150W, strain NUM1, stronger effect = lower value 0.986 | locus YDR159W, strain sac3, stronger effect = lower value 1.02 | locus YDR162C, strain NBP2, stronger effect = lower value 0.988 | locus YDR195W, strain ref2 0.989 | locus YDR297W, strain sur2, stronger effect = lower value 1.01 | locus YDR318W, strain mcm21, stronger effect = lower value 0.985 | locus YDR334W, strain swr1, stronger effect = lower value 0.977 | locus YDR335W, strain msn5, stronger effect = lower value 0.99 | locus YDR388W, stronger effect = lower value 0.988 | locus YDR392W, strain spt3, stronger effect = lower value 0.973 | locus YDR502C, strain sam2, stronger effect = lower value 0.982 | locus YEL003W, strain gim4, stronger effect = lower value 0.989 | locus YEL037C, strain rad23, stronger effect = lower value 0.983 | locus YEL061C, strain CIN8 (second series), stronger effect = lower value 0.993 | locus YEL061C, strain CIN8, stronger effect = lower value 0.998 | locus YER015W, strain faa2, stronger effect = lower value 0.986 | locus YER016W, strain bim1, stronger effect = lower value 0.987 | locus YER110C, stronger effect = lower value 0.981 | locus YER111C, strain swi4, stronger effect = lower value 0.975 | locus YER155C, strain BEM2 (second series), stronger effect = lower value 0.972 | locus YER155C, strain BEM2, stronger effect = lower value 0.995 | locus YER167W, strain BCK2, stronger effect = lower value 1 | locus YFR010W, strain ubp6, stronger effect = lower value 0.999 | locus YGL078C, strain dbp3, stronger effect = lower value 1.01 | locus YGL086W, strain mad1, stronger effect = lower value 1.01 | locus YGL167C, strain pmr1, stronger effect = lower value 0.993 | locus YGL173C, strain kem1, stronger effect = lower value 0.981 | locus YGL227W, strain vid30, stronger effect = lower value 0.984 | locus YGL240W, strain doc1, stronger effect = lower value 0.986 | locus YGL248W, strain PDE1, stronger effect = lower value 0.994 | locus YGL253W, strain hxk2, stronger effect = lower value 0.994 | locus YGR078C, strain PAC10, stronger effect = lower value 0.988 | locus YGR135W, strain pre9, stronger effect = lower value 0.978 | locus YGR229C, strain SMI1, stronger effect = lower value 1.02 | locus YGR252W, strain gcn5, stronger effect = lower value 1.17 | locus YHR013C, strain ard1, stronger effect = lower value 0.962 | locus YHR027C, strain rpn1, stronger effect = lower value 0.992 | locus YHR030C, strain SLT2, stronger effect = lower value 0.994 and 0.988 | locus YHR079C, strain IRE1 (second series), stronger effect = lower value 0.979 | locus YHR079C, strain IRE1, stronger effect = lower value 1 | locus YHR094C, strain hxt1, stronger effect = lower value 0.97 | locus YHR129C, strain ARP1, stronger effect = lower value 0.989 | locus YHR142W, strain chs7, stronger effect = lower value 0.974 | locus YHR200W, strain rpn10, stronger effect = lower value 0.994 | locus YIL066C, strain RNR3, stronger effect = lower value 0.992 | locus YIL073C, strain SPO22, stronger effect = lower value 0.928 | locus YIL125W, strain kgd1, stronger effect = lower value 0.988 | locus YIR030C, strain dcg1, stronger effect = lower value 0.989 | locus YJL092W, strain hpr5, stronger effect = lower value 0.99 | locus YJL095W, strain BCK1 (second series), stronger effect = lower value 0.985 | locus YJL095W, strain BCK1, stronger effect = lower value 0.977 and 1 | locus YJL115W, strain asf1, stronger effect = lower value 0.972 | locus YJL129C, strain trk1, stronger effect = lower value 0.992 | locus YJL134W, strain LCB3, stronger effect = lower value 0.992 | locus YJL154C, strain vps35, stronger effect = lower value 0.971 | locus YJL164C, strain tpk1, stronger effect = lower value 0.987 | locus YJL166W, strain qcr8, stronger effect = lower value 1 | locus YJL168C, strain set2, stronger effect = lower value 0.983 | locus YJL187C, strain SWE1 (second series), stronger effect = lower value 0.956 | locus YJR043C, strain POL32, stronger effect = lower value 0.996 | locus YJR066W, strain TOR1, stronger effect = lower value 0.989 | locus YJR075W, strain HOC1, stronger effect = lower value 0.978
